TAG inh: inhibitors of triacylglycerol accumulation, primary screen, cell-based, uHTS, fluorescence, H9c2. H9c2 cells, Nile Red lipid (TAG) fluorescence; cells loaded with 200 µM oleic acid. inhibition, % at 12.5 µM. 230,000 tested, 0.66% active;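 active = pattern-corrected inhibition of lipid staining of at least 50% with the nuclear-stain viability signal not falling by more than 50%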;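 note: 0% = DMSO wells and 100% = triacsin C control wells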
aSyn UTR inh: MLPCN primary screen, SNCA 5' untranslated region; inhibition, % (tested at 7.5 µM); 300,000 tested, 0.82% active; alpha-synuclein 5'UTR reporter, inhibitor activity; in the data active = inhibition above about 60%;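 note: H4 neuroglioblastoma cells stably carrying SNCA 5'UTR luciferase fusion; 0% = DMSO wells and 100% = positive control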
Gli-Sufu block: Gli-Sufu pathway antagonists, primary screen, luciferase luminescence, Sufu-KO-LIGHT cells, uHTS; 340,000 tested, 0.74% active; Sufu-KO-LIGHT fibroblasts, Gli luciferase reporter luminescence; AID 588413, 2011; inhibition, % at 5 µM;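 active = inhibition above about 55%, limit read from the data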;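 note: 0% = DMSO-treated cells and 100% = wells with medium but no cells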
Jurkat NFkB inh: inhibitors of induced NF-kB luciferase reporter, primary screen, TCR NF-kB activation inhibitor project, cell-based, luminescence, uHTS; Jurkat, PMA/ionomycin-induced NF-kB luciferase reporter; inhibition, % at 4 µM; 330,000 tested, 0.53% active; AID 435003, 2010; in the data active = inhibition above about 50%
Shn3 inh set2: reduction of Shn3 3'UTR firefly luciferase signal, primary screen, Schnurri-3 inhibitor project, cell-based, Clone20 osteoblasts, set 2. Clone20 osteoblast Shn3 3'UTR firefly luciferase, 24 h. 360,000 tested, 0.52% active. inhibition, % at 12.5 µM;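 active = mean inhibition of at least 75% with every replicate also reaching 75%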;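 note: 0% = median of neutral control wells and 100% = pilot-screen positive control compound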
697 NFkB inh: inhibitors of PMA/ionomycin-induced NF-kB reporter, 697 cells, primary screen, B-cell NF-kB inhibitor project, cell-based, luminescence, uHTS | 697 B-cell NF-kB luciferase reporter, 16 h | inhibition, % at 4 µM | 330,000 tested, 0.33% active; in the data active = inhibition above about 35%
Gli-Sufu confirm: Gli-SUFU pathway antagonists, confirmation, single concentration, luciferase luminescence, Sufu-KO-LIGHT cells. shares compounds with Gli-Sufu block. Gli luciferase reporter. inhibition, % at 5 µM. 2,500 tested, 40% active;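 active = mean inhibition at 5 µM reaching about 45%, limit read from the data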;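 note: plate controls were DMSO-treated cells for no effect and wells lacking cells for full effect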
SufuKO cytotox: cytotoxicity in Sufu-KO-LIGHT cells, confirmation, cytotoxicity control for Gli-SUFU antagonist project, cell-based, ATP luminescence, single concentration; shares compounds with Gli-Sufu block; cytotoxicity, % at 5 µM; 2,500 tested, 32% active;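 active = mean cytotoxicity at 5 µM above about 25%, limit read from the data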;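 note: cells exposed to compound overnight for roughly 16 to 18 hours; plate controls were DMSO wells with cells for no effect and medium without cells for full effect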
Wnt3a counter: Wnt3a reporter signal inhibition, confirmation, counter-screen for Gli-SUFU antagonist project, Wnt-LIGHT cells, luminescence, single concentration; shares compounds with Gli-Sufu block; Wnt3a-driven luciferase reporter; inhibition, % at 6.25 µM; 2,500 tested, 20% active;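 active = mean inhibition above about 25%, limit read from the data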
Numbers without * were called inactive; ? = inconclusive; . = not tested or not shown. Hits are enriched below; roughly 2.3% of the tested compounds scored in any of these assays.

SMILES | TAG inh | aSyn UTR inh | Gli-Sufu block | Jurkat NFkB inh | Shn3 inh set2 | 697 NFkB inh | Gli-Sufu confirm | SufuKO cytotox | Wnt3a counter
CSc1nnc(Cn2c(=O)sc3ccccc32)n1-c1ccccc1C | -10.4 | 8.5 | 51.8 | 6.4 | -11.2 | -11.9 | 23.5 | 0.2 | -3.6
CC(NCC(O)COc1ccc2ccccc2c1)c1ccccc1 (stereo not drawn) | . | 58.8 | 23.0 | 22.5 | 23.5 | 14.2 | . | . | .
O=C(O)c1ccc(N/N=C/c2ccc(OC(=O)c3ccccc3Cl)cc2)cc1 | . | ? | 60.5* | 16.7 | -17.0 | -13.5 | 63.8* | 6.5 | 79.4*
Cc1cccnc1NC(=O)CNC(=O)c1cccs1 | 10.2 | -4.4 | -5.5 | 5.9 | 15.8 | 6.3 | . | . | .
CN(C)c1nc(-c2ccccn2)nnc1-c1ccccc1 | -87.4 | 79.3* | 66.0* | -1.6 | 92.7* | -19.8 | 65.7* | 23.8 | 72.0*
CC(C)C(c1nnnn1Cc1ccccc1)N(CCCO)Cc1cc2cc3c(cc2[nH]c1=O)OCO3 (stereo not drawn) | . | 10.0 | -4.1 | 1.2 | 8.8 | 10.2 | . | . | .
CCOC(=O)c1c(NC(=O)c2nn(CC)cc2Br)c(C#N)nn1-c1ccccc1 | . | 57.9 | 7.0 | 4.6 | 12.8 | -9.9 | . | . | .
C(#Cc1ccccc1)C[N+]1(CC#Cc2cccc3ccccc23)CCCC1 | -4.0 | 2.9 | 81.5* | 24.2 | 83.5 | -14.8 | 82.7* | 18.8 | 4.4
CCOc1c(Cl)cc(CNCC(C)C)cc1OC | . | 17.8 | 4.3 | 1.4 | -1.2 | 20.4 | . | . | .
CC1CCC(C(C)C)C(OC(=O)C[n+]2cc(-c3ccc(Cl)cc3)n3c2CCC3)C1 (stereo not drawn) | -6.5 | -1.9 | 13.9 | -17.4 | 15.8 | -26.1 | . | . | .
CCOC(=O)c1c(C)[nH]c(C)c1S(=O)(=O)N(C)CC(=O)NCc1cccc(C)c1 | . | 7.1 | 51.5 | 8.8 | -13.1 | -4.8 | 4.8 | -3.8 | -23.3
CCOc1ccc2nc(N3CCCC(C(=O)NCCCN4CC(C)CC(C)C4)C3)sc2c1 (stereo not drawn) | . | -50.6 | 20.3 | -5.3 | -41.8 | -4.7 | . | . | .
O=C(CCC1CCCCC1)Nc1cccnc1 | 5.9 | -40.1 | 56.3* | -25.5 | -7.0 | 3.7 | 18.9 | -8.9 | -22.4
O=S(=O)(c1ccc(Cl)cc1)N1CCN(c2ncnc3sccc23)CC1 | -17.6 | . | 50.4 | 12.2 | 82.7 | -29.8 | 46.5* | 21.1 | 35.0*
Cc1ccc(S(=O)(=O)NN2C(=O)/C(=C/c3ccccn3)SC2=S)cc1 | . | 0.8 | -4.4 | 3.2 | -7.1 | -9.7 | . | . | .
Cc1ccc(C)c(N2CCN(C(=O)CN(C)S(=O)(=O)c3ccc4c(c3)CCC(=O)N4)CC2)c1 | 6.5 | 13.2 | 13.5 | 9.2 | 4.7 | -2.1 | . | . | .
COc1ccc(-n2ncc3c(N(C)C4CCCCC4)ncnc32)cc1 | 1.0 | 94.0* | 60.3* | -5.0 | 63.8 | -162.1 | 79.6* | 77.5* | 99.0*
COc1ccc(C(CNC(=O)c2ccccc2SC)N(C)C)cc1 (stereo not drawn) | -13.3 | -28.3 | -5.0 | 8.1 | 13.1 | 11.9 | . | . | .
CN1CCN(C(=S)NC(=O)c2ccc(C(C)(C)C)cc2)CC1 | . | -21.1 | 59.8* | 19.7 | -14.1 | -21.6 | 17.3 | 11.3 | -62.9
O=C(NCCc1cccc(Cl)c1)c1ccc(OC2CCN(Cc3ccccn3)CC2)cc1 | . | -8.9 | 52.3 | 20.1 | 12.8 | -93.0 | 49.9* | 15.1 | 9.5
O=C(CNC(=O)Cc1ccccc1)NCC(=O)OCc1ccccc1 | 10.4 | 5.6 | 98.7* | 20.3 | 1.1 | 24.5 | 9.8 | 16.1 | -11.3
CCN(CC)C(=O)CN(c1cc(Cl)ccc1OC)S(C)(=O)=O | . | 19.4 | 50.8 | 6.8 | 20.4 | 12.0 | 21.9 | 12.9 | -5.5
